Screening data from PubChem BioAssay.
In the library only some 0.37% were active in any assay of this set; here they are far more common.
Cdc42 wt GTP – changes GTP binding to wildtype human Cdc42 | P60953 | GST-Cdc42 beads, Bodipy-GTP binding, flow cytometry; actives lie on both sides | percent activity (GTP binding), % at 10 µM | 190,000 compounds, 0.2% hits;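 active = percent activity GTP binding at least 20 points away from the 100% baseline, either down as inhibitor or up as activator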;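 note: median bead fluorescence of bound Bodipy-FL-GTP at 100 nM; below 100% means less GTP binding so inhibitor and above means activator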
Target sequence (P60953 whole entry, looked up): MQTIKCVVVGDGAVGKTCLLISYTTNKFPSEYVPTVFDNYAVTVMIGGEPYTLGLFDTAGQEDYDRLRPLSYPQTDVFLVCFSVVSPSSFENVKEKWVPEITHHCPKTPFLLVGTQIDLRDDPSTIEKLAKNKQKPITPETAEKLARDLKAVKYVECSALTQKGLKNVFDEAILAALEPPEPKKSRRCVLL
Rab2A wt mod – changes GTP binding to wildtype dog Rab2A, up or down. GST-Rab2 wt beads, Bodipy-GTP binding, flow cytometry. GTP binding activity, % at 10 µM. 190,000 compounds, 0.19% hits. AID 760;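 active = GTP binding activity at least 20 points away from 100%, either lowered or raised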
HRas wt GTP – modulators of GTP binding to human HRas wildtype; P01112; GST-Ras wt beads, Bodipy-FL-GTP binding, flow cytometry; actives lie on both sides; GTP binding activity, % at 10 µM; 190,000 compounds, 0.14% hits; AID 759;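 active = GTP binding activity at least 20% away from the 100% baseline, either lowered as inhibitor or raised as activator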
Target sequence (P01112 whole entry, looked up): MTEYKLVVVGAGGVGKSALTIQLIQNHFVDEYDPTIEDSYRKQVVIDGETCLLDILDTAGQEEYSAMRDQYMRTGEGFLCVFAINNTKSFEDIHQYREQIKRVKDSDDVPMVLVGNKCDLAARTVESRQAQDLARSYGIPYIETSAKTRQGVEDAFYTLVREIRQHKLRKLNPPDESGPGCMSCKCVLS
Rac1 wt GTP bind – modulators of human Rac1 wildtype GTP binding; 190,000 compounds, 0.27% hits; GST-Rac1 beads, fluorescent GTP binding, flow cytometry; actives lie on both sides; 0 = cold GTP competed, 100 = untreated; GTP binding activity (% of control), % at 10 µM; P63000; AID 757;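 active = GTP binding activity at least 20 points away from the 100% control level, either lower or higher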
Rac1 act GTP bind – alters GTP binding to activated mutant human Rac1 | GST-Rac1 activated beads, fluorescent GTP binding, flow cytometry; actives lie on both sides; 100% means binding = to untreated wells | 190,000 compounds, 0.11% hits | percent activity (GTP binding), % at 10 µM | AID 764;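 active = GTP binding at least 20 percentage points away from the 100% baseline, in either direction, so actives lie on both sides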
Rab7 wt modul – modulators of GTP binding to dog Rab7 wildtype GTPase. GST-Rab7 beads, fluorescent GTP binding, flow cytometry; actives lie on both sides; untreated = 100%, excess cold GTP = 0%. GTP binding activity (percent of control), % at 10 µM. 190,000 compounds, 0.055% hits;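 active = fluorescent GTP binding to Rab7 beads changed by at least 20 points from the 100% baseline, either direction, mostly lower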;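 note: median green fluorescence of bound Bodipy-FL-GTP per Rab7 bead population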
A number is an active result; [ ] = another dose, or the depositor's remark.

Screening CCC(C)(C)NC(=O)c1ccc2c(c1)N(CC(=O)OC)C(=O)C(C)(C)O2 returned Cdc42 wt GTP inactive, Rab2A wt mod inactive, HRas wt GTP inactive, Rac1 wt GTP bind 120[activator], Rac1 act GTP bind inactive and Rab7 wt modul inactive.
`CCn1cc(C(=O)OCC(=O)c2cc(C)n(-c3ccccc3)c2C)c(=O)c2ccc(C)nc21` gave Cdc42 wt GTP inactive, Rab2A wt mod inactive, HRas wt GTP inactive, Rac1 wt GTP bind inactive, Rac1 act GTP bind inactive and Rab7 wt modul inactive.
`Cc1ccc(C)c(N2CCN(C(=O)CCn3c(=S)[nH]c4cc5c(cc4c3=O)OCO5)CC2)c1` gave Cdc42 wt GTP inactive, Rab2A wt mod inactive, HRas wt GTP inactive, Rac1 wt GTP bind inactive, Rac1 act GTP bind inactive and Rab7 wt modul inactive.
For CC(C)(C)NC(=O)CCN(/N=C/c1ccc([N+](=O)[O-])o1)C1=NS(=O)(=O)c2ccccc21 the results were Cdc42 wt GTP 56, Rab2A wt mod 45, HRas wt GTP 42, Rac1 wt GTP bind 50, Rac1 act GTP bind 59 and Rab7 wt modul 72.
For O=C(c1ccccc1NS(=O)(=O)c1cccc2cccnc12)N1CCOCC1 the results were Cdc42 wt GTP inactive, Rab2A wt mod inactive, HRas wt GTP inactive, Rac1 wt GTP bind inactive, Rac1 act GTP bind inactive and Rab7 wt modul inactive.
`CC(=O)Nc1ccc(Nc2ccc3nonc3c2[N+](=O)[O-])cc1` gave Cdc42 wt GTP inactive, Rab2A wt mod inactive, HRas wt GTP inactive, Rac1 wt GTP bind inactive, Rac1 act GTP bind inactive and Rab7 wt modul inactive.
For CCCc1n(CC)c2ccccc2[n+]1CC(O)COC1CCCCC1 (stereo unspecified) the results were Cdc42 wt GTP inactive, Rab2A wt mod inactive, HRas wt GTP inactive, Rac1 wt GTP bind inactive, Rac1 act GTP bind inactive and Rab7 wt modul inactive.
`Cn1c(=O)[nH]c(=O)c2c1nc(N1CCCCCC1)n2CCCSc1nnnn1-c1ccccc1` gave Cdc42 wt GTP inactive, Rab2A wt mod inactive, HRas wt GTP inactive, Rac1 wt GTP bind inactive, Rac1 act GTP bind inactive and Rab7 wt modul inactive.
COc1ccc(-n2c(C)cc(C(=O)Cn3nc(C(=O)O)c4ccccc4c3=O)c2C)cc1 was read as Cdc42 wt GTP inactive, Rab2A wt mod inactive, HRas wt GTP inactive, Rac1 wt GTP bind inactive, Rac1 act GTP bind inactive and Rab7 wt modul inactive.
For O=C(O)c1ccccc1OCc1ccccc1Br the results were Cdc42 wt GTP 139[activator], Rab2A wt mod 129[activator], HRas wt GTP 122[activator], Rac1 wt GTP bind 142[activator], Rac1 act GTP bind 126[activator] and Rab7 wt modul 120[activator].
CCCCCCCCSc1nnc2[nH]c(=O)cc(N)n12 was read as Cdc42 wt GTP 69 and HRas wt GTP inactive.
O=C(O)c1cc(C(=O)O)cc(-c2ccc(/C=c3/sc4nc5ccccc5n4c3=O)o2)c1 was read as Cdc42 wt GTP inactive, Rab2A wt mod 79, HRas wt GTP inactive, Rac1 wt GTP bind inactive, Rac1 act GTP bind inactive and Rab7 wt modul inactive.
Screening O=C(CCNC(=O)c1ccccc1Cl)Nc1ccc(Cl)c(C(F)(F)F)c1 returned Cdc42 wt GTP inactive, Rab2A wt mod inactive, HRas wt GTP inactive, Rac1 wt GTP bind inactive, Rac1 act GTP bind inactive and Rab7 wt modul inactive.
Screening O=C(N/N=C/c1ccccc1)c1ccc(OCc2ccccc2)cc1 returned Cdc42 wt GTP inactive, Rab2A wt mod inactive, HRas wt GTP inactive, Rac1 wt GTP bind inactive, Rac1 act GTP bind inactive and Rab7 wt modul inactive.
For COc1cc(/C=C2/SC(=Nc3ccc(O)cc3)NC2=O)cc(OC)c1O the results were Cdc42 wt GTP 69, Rab2A wt mod 70, HRas wt GTP 74, Rac1 wt GTP bind 59, Rac1 act GTP bind 79 and Rab7 wt modul inactive.
COCCNc1nnnc2c1sc1nc(N3CCOCC3)c3c(c12)CCCC3 was read as Cdc42 wt GTP inactive, Rab2A wt mod inactive, HRas wt GTP inactive, Rac1 wt GTP bind 73, Rac1 act GTP bind inactive and Rab7 wt modul inactive.
Screening COc1ccc(CCNC(=O)C(=O)Nc2nccs2)cc1OC returned Cdc42 wt GTP inactive, Rab2A wt mod inactive, HRas wt GTP inactive, Rac1 wt GTP bind inactive, Rac1 act GTP bind inactive and Rab7 wt modul inactive.
Screening CC(=O)NC1C(Oc2ccc3c(C)cc(=O)oc3c2)OC(COC(C)=O)C(OC(C)=O)C1OC(C)=O (stereo unspecified) returned Cdc42 wt GTP inactive, Rab2A wt mod inactive, HRas wt GTP inactive, Rac1 wt GTP bind inactive, Rac1 act GTP bind inactive and Rab7 wt modul inactive.
CC(C)NC(=S)N=Nc1c(O)[nH]c2ccc([N+](=O)[O-])cc12 was read as Cdc42 wt GTP 68, Rab2A wt mod 68, HRas wt GTP 72, Rac1 wt GTP bind 62, Rac1 act GTP bind inactive and Rab7 wt modul inactive.
CCSc1nc2ccccc2c(=O)n1Cc1ccc(F)cc1 was read as Cdc42 wt GTP inactive, Rab2A wt mod inactive, HRas wt GTP inactive, Rac1 wt GTP bind inactive, Rac1 act GTP bind inactive and Rab7 wt modul inactive.
`Cc1nc(-c2cnn(-c3ccccc3)c2)c2cc(C)oc2n1` gave Cdc42 wt GTP 70, Rab2A wt mod 75, HRas wt GTP 72, Rac1 wt GTP bind 77, Rac1 act GTP bind 79 and Rab7 wt modul inactive.
CC1(C)CC2CC(C)(CN2C(=O)c2cccs2)C1 (stereo unspecified) was read as Cdc42 wt GTP 133[activator], Rab2A wt mod inactive, HRas wt GTP inactive, Rac1 wt GTP bind 157[activator], Rac1 act GTP bind inactive and Rab7 wt modul inactive.
Screening O=C(Nc1cccc2ccccc12)c1cnccn1 returned Cdc42 wt GTP 73, Rab2A wt mod 67, HRas wt GTP 71, Rac1 wt GTP bind inactive, Rac1 act GTP bind 77 and Rab7 wt modul 75.
O=C(O)/C=C\C(=O)Nc1cccc(C(=O)Nc2cccc(O)c2)c1 was read as Cdc42 wt GTP inactive, Rab2A wt mod inactive, HRas wt GTP inactive, Rac1 wt GTP bind 76, Rac1 act GTP bind inactive and Rab7 wt modul inactive.
For Oc1ccc(C2=Nn3c(nnc3-c3ccco3)SC2)cc1O the results were Cdc42 wt GTP 49.0, Rab2A wt mod 47.0, HRas wt GTP 47.0, Rac1 wt GTP bind 51.0, Rac1 act GTP bind 65.0 and Rab7 wt modul 70.0.
`O=C(c1cnccn1)N1CCc2ccccc2C1` gave Cdc42 wt GTP inactive, Rab2A wt mod inactive, HRas wt GTP inactive, Rac1 wt GTP bind inactive, Rac1 act GTP bind inactive and Rab7 wt modul inactive.
Screening Cc1cc(C(=O)Cn2nc(C(=O)O)c3ccccc3c2=O)c(C)n1-c1ccc(OC(F)F)cc1 returned Cdc42 wt GTP 79, Rab2A wt mod inactive, HRas wt GTP inactive, Rac1 wt GTP bind inactive, Rac1 act GTP bind inactive and Rab7 wt modul inactive.
